Test results reported in PubChem BioAssay (EPA / NIEHS).
Results filed as inconclusive are left out. Activity calls are given as the source filed them. Rule for the calls, unless noted: active = hit-call score of the fitted dose curve at least 0.9, where 1 is the maximum; inconclusive = response in the unintended direction; inactive = score below 0.9.

Experiments:
[1] = read-out: alkyl and aryl transferase (GSTA2), GSTA2 (gene 2939); experiment: CLD_GSTA2_24hr: CellzDirect (CLD) Gene Expression Assay for alkyl and aryl transferase (GSTA2) at 24 hours (AID 2283693)
Outline: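 GSTA2 transcript levels were quantified by quantitative nuclease protection assay in primary human hepatocytes 24 h after daily dosing with fresh solutions at multiple concentrations; 0.2% DMSO vehicle as baseline, cytotoxicity flagged morphologically.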

[2] = read-out: Cytochrome P450 3A4 (Homo sapiens) (UniProt P08684); experiment: CLD_CYP3A4_48hr: CellzDirect (CLD) Gene Expression Assay for xenobiotic metabolism (CYP3A4) at 48 hours (AID 2283698)
Outline: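 CYP3A4 induction read by qNPA chemiluminescence after 48 h, with fresh dosing solutions on consecutive days, in cultured human hepatocytes (two donors). Vehicle 0.2% DMSO as baseline; microscopy-based cytotoxicity annotated yes/no alongside data.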

[3] = read-out: Cytochrome P450 2B6 (Homo sapiens) (UniProt P20813); experiment: CLD_CYP2B6_48hr: CellzDirect (CLD) Gene Expression Assay for xenobiotic metabolism (CYP2B6) at 48 hours (AID 2283699);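 note: actives raise transcript level above DMSO so potency reflects induction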
Outline: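 CYP2B6 transcript induction, read by quantitative nuclease protection (S1 digestion, chemiluminescent detection) 48 h after dosing, is fitted upward against 0.2% DMSO. Cultured human liver primary cells, two donor preparations, received fresh chemical daily over multiple concentrations.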

[4] = read-out: Cytochrome P450 2C19 (Homo sapiens) (UniProt P33261); experiment: CLD_CYP2C19_48hr: CellzDirect (CLD) Gene Expression Assay for xenobiotic metabolism (CYP2C19) at 48 hours (AID 2283700);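 note: fitted upward so actives raise CYP2C19 mRNA above the 0.2% DMSO vehicle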
Outline: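 CYP2C19 mRNA induction read by chemiluminescent quantitative nuclease protection assay after 48 h, with fresh compound added daily for two days to cultured human liver hepatocytes. Activity fitted upward against 0.2% DMSO vehicle.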

[5] = read-out: xenobiotic metabolism (CYP1A2), CYP1A2 (gene 1544); experiment: CLD_CYP1A2_48hr: CellzDirect (CLD) Gene Expression Assay for xenobiotic metabolism (CYP1A2) at 48 hours (AID 2283703)
Outline: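 Cytotoxicity was flagged yes/no from morphology, while CYP1A2 transcript induction was detected by qNPA chemiluminescence after a 48-hour exposure. Human primary hepatocyte cultures from separate donors received fresh dosing solutions daily over two days, with 0.2% DMSO as vehicle and baseline.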

[6] = read-out: xenobiotic metabolism (CYP1A1), CYP1A1 (gene 1543); experiment: CLD_CYP1A1_48hr: CellzDirect (CLD) Gene Expression Assay for xenobiotic metabolism (CYP1A1) at 48 hours (AID 2283705)
Outline: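 CYP1A1 transcript measured by quantitative nuclease protection (chemiluminescent) 48 h after two daily treatments of human hepatocyte cultures, versus 0.2% DMSO. Morphology-based cytotoxicity flags accompany data; two donor preparations used.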

[7] = read-out: organic anion transporter (SLCO1B1), SLCO1B1 (gene 10599); experiment: CLD_SLCO1B1_48hr: CellzDirect (CLD) Gene Expression Assay for organic anion transporter (SLCO1B1) at 48 hours (AID 2283707)
Outline: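 SLCO1B1 transcript quantified by qNPA with chemiluminescent readout after 48 h of once-daily chemical exposure. Cultured human primary hepatocytes came from two donors, with 0.2% DMSO vehicle; positive-direction fitting against DMSO, cytotoxicity flagged by morphology.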

[8] = read-out: alkyl and aryl transferase (GSTA2), GSTA2 (gene 2939); experiment: CLD_GSTA2_48hr: CellzDirect (CLD) Gene Expression Assay for alkyl and aryl transferase (GSTA2) at 48 hours (AID 2283708);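 note: active means mRNA induction above DMSO vehicle baseline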
Outline: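 GSTA2 mRNA quantified by qNPA chemiluminescence in human primary hepatocyte lysates after 48 h of daily fresh chemical dosing. Increases fitted against 0.2% DMSO vehicle baseline; cytotoxicity from morphology annotated yes/no.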

[9] = read-out: glucuronosyltransferase (UGT1A1), UGT1A1 (gene 54658); experiment: CLD_UGT1A1_48hr: CellzDirect (CLD) Gene Expression Assay for glucuronosyltransferase (UGT1A1) at 48 hours (AID 2283709);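 note: actives increase expression relative to DMSO so potency refers to induction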
Outline: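 Quantitative nuclease protection assay (chemiluminescent) for UGT1A1 mRNA at 48 h in human hepatocyte cultures from two donors, redosed daily with fresh solutions. Induction fitted relative to 0.2% DMSO; phase-contrast morphology annotated cytotoxicity.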

[10] = read-out: ABC Transporter (ABCB1), ABCB1 (gene 5243); experiment: CLD_ABCB1_48hr: CellzDirect (CLD) Gene Expression Assay for ABC Transporter (ABCB1) at 48 hours (AID 2283695)
Outline: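 ABCB1 mRNA was measured by quantitative nuclease protection assay (chemiluminescence) 48 h after dosing. Human hepatocyte cultures from two separate donors received fresh dosing solutions daily for two days, with 0.2% DMSO as vehicle. Positive-direction fit against DMSO.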

[11] = CLD_ACTIN_48hr: CellzDirect (CLD) Gene Expression Assay for Baseline Control (Actin) at 48 hours (AID 2283702)
Outline: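 Background-control actin mRNA read by qNPA chemiluminescence at 48 h. Human hepatocyte cultures from two donors received fresh multi-concentration chemical doses daily for two days; 0.2% DMSO served as vehicle baseline.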

[12] = read-out: glucuronosyltransferase (UGT1A1), UGT1A1 (gene 54658); experiment: CLD_UGT1A1_24hr: CellzDirect (CLD) Gene Expression Assay for glucuronosyltransferase (UGT1A1) at 24 hours (AID 2283696)
Outline: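 UGT1A1 transcript induction was measured by quantitative nuclease protection assay (chemiluminescence) in human hepatocyte cultures 24 h after daily fresh dosing, with 0.2% DMSO as vehicle and baseline.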

[13] = STM_H9_OrnithineISnorm_perc: Stemina devTOX quickPredict H9 human embryonic stem cell (hESC)-based Assay for Ornithine (ORN) Metabolite Biomarker, Normalized (AID 2283712; active = hit-call score of the fitted dose curve at least 0.9, where 1 is the maximum; inactive = score below 0.9;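 note: ornithine released into spent medium during last day measured by mass spectrometry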)
Outline: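 UPLC-HRMS readout: endogenous ornithine EIC area / 13C-ORN internal standard, then % of 0.1% DMSO median. H9 hESCs (pluripotent), 72h exposure, re-dosed with fresh media q24h; last 24-h spent media, deproteinized in 40% acetonitrile.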

[14] = read-out: Cytochrome P450 2C9 (Homo sapiens) (UniProt P11712); experiment: CLD_CYP2C9_48hr: CellzDirect (CLD) Gene Expression Assay for xenobiotic metabolism (CYP2C9) at 48 hours (AID 2283701; active = hit-call score of the fitted dose curve at least 0.9, where 1 is the maximum; inactive = score below 0.9)
Outline: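 mRNA level measured by quantitative nuclease protection (S1 digestion, chemiluminescent detection) in lysates of human primary hepatocytes exposed 48 h with daily re-dosing. Induction fitted positively versus 0.2% DMSO; morphology-based cytotoxicity flagged yes/no.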

[15] = read-out: sulfotransferase (SULT2A), SULT2A1 (gene 6822); experiment: CLD_SULT2A_48hr: CellzDirect (CLD) Gene Expression Assay for sulfotransferase (SULT2A) at 48 hours (AID 2283710);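 note: hits raise SULT2A1 transcript above the 0.2% DMSO vehicle baseline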
Outline: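 SULT2A1 transcript measured by qNPA chemiluminescence in human primary hepatocyte cultures after 48 h, with fresh dosing solutions on two consecutive days; gain-of-signal fitting against 0.2% DMSO vehicle; cytotoxicity annotated from phase-contrast morphology.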

[16] = read-out: sulfotransferase (SULT2A), SULT2A1 (gene 6822); experiment: CLD_SULT2A_24hr: CellzDirect (CLD) Gene Expression Assay for sulfotransferase (SULT2A) at 24 hours (AID 2283694);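 for AC50: potency for increased SULT2A1 mRNA level as induction over DMSO baseline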
Outline: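 mRNA is measured by qNPA: probe hybridisation, S1 nuclease digestion, chemiluminescence, in lysates from human primary hepatocytes harvested 24 h after daily dosing. Vehicle was 0.2% DMSO. Phase-contrast microscopy flagged cytotoxicity (yes/no).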

[17] = read-out: HMG-CoA synthase (HMGCS2), HMGCS2 (gene 3158); experiment: CLD_HMGCS2_48hr: CellzDirect (CLD) Gene Expression Assay for HMG-CoA synthase (HMGCS2) at 48 hours (AID 2283711)
Outline: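 mRNA induction read by qNPA chemiluminescence, 48 h after dosing. Cultured primary human liver cells (two donor preparations) received fresh compound daily over two days against 0.2% DMSO vehicle; morphology-based cytotoxicity noted alongside.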

Measured: AC50

Cytochrome P450 2C19 (Homo sapiens), sequence (P33261 whole entry, looked up): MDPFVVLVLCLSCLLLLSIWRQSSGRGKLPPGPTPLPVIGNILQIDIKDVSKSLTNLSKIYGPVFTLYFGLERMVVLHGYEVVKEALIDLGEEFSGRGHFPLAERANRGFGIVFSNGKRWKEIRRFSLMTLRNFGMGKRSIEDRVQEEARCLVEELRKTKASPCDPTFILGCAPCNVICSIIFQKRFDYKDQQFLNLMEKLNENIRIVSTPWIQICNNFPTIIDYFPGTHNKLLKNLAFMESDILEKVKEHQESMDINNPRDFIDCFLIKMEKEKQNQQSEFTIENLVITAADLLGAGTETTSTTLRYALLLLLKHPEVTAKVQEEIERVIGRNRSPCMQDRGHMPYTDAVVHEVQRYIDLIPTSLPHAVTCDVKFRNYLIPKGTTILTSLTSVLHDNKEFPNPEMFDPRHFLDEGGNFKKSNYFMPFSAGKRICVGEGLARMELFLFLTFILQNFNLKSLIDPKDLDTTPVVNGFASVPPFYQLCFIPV
Cytochrome P450 3A4 (Homo sapiens), sequence (P08684 whole entry, looked up): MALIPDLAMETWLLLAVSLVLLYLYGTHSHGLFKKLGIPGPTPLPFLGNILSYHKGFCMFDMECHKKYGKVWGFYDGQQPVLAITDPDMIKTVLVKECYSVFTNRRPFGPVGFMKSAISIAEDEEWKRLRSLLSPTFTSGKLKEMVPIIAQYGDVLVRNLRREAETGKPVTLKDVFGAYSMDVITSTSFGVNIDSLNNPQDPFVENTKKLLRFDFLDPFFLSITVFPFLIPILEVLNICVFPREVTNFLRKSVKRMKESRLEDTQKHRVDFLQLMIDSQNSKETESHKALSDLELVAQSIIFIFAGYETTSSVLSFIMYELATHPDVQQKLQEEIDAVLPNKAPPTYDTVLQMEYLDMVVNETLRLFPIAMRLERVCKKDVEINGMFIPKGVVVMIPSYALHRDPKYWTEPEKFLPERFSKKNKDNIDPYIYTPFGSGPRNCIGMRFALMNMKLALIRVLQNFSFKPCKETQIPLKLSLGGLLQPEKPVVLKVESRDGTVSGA

COc1cc(Cl)c(OC)cc1Cl
active: [3] 0.0752 µM | [6] 3.97 µM
inactive: [1] | [2] | [4] | [5] | [7] | [8] | [9]

CCCCOCN(C(=O)CCl)c1c(CC)cccc1CC
active: [2] 3.57 µM | [3] 2.5 µM | [5] 9.38 µM | [6] 11.5 µM | [8] 20 µM
inactive: [1] | [10] | [11] | [9]

COC(=O)N(C(=O)N1CO[C@@]2(C(=O)OC)Cc3cc(Cl)ccc3C2=N1)c1ccc(OC(F)(F)F)cc1
active: [2] 5.15 µM | [3] 0.505 µM | [5] 4.25 µM | [6] 2.72 µM
inactive: [1] | [12] | [9]

N#Cc1c[nH]cc1-c1cccc2c1OC(F)(F)O2
inactive: [12] | [2] | [9]
active: [3] 2.54 µM | [5] 2.37 µM | [6] 31.8 µM | [13] 38.3 µM

Clc1cccc(C(Cl)(Cl)Cl)n1
active: [2] 3.02 µM | [3] 1.47 µM | [6] 3.97 µM | [13] 19.7 µM
not listed: [4] | [12] | [15] | [16] | [17]
inactive: all other assays above

COC(=O)c1c(C(F)F)nc(C(F)(F)F)c(C2=NCCS2)c1CC(C)C
inactive: [10] | [12] | [4] | [14] | [9]
active: [2] 1.9 µM | [3] 0.378 µM | [5] 1.66 µM | [6] 8.66 µM | [8] 20 µM | [15] 1.7 µM

OC(c1ccc(Cl)cc1)(c1ccc(Cl)cc1)C(Cl)(Cl)Cl
active: [2] 11 µM | [3] 4.47 µM | [6] 20 µM
inactive: [10] | [12] | [14] | [5] | [7] | [8] | [9] | [15]

CC(C)(C)C(=O)C(Oc1ccc(Cl)cc1)n1cncn1 (stereo not given)
active: [2] 1.5 µM | [3] 3.31 µM | [5] 12.9 µM | [6] 8.65 µM
inactive: [10] | [4] | [8] | [9] | [13]

COCC(C)N(C(=O)CCl)c1c(C)csc1C (stereo not given)
inactive: [1] | [10] | [6] | [7] | [9]
active: [3] 5.14 µM | [8] 32.1 µM

CC1(C)C(C=C(Cl)Cl)C1C(=O)OC(C#N)c1cccc(Oc2ccccc2)c1 (stereo not given)
inactive: [1] | [10] | [4] | [14] | [6] | [13]
active: [3] 6.46 µM | [5] 14.6 µM | [9] 6.03 µM

CCOC(=O)C(C)OC(=O)c1cc(Oc2ccc(C(F)(F)F)cc2Cl)ccc1[N+](=O)[O-] (stereo not given)
active: [16] 3.51 µM | [2] 5.01 µM | [3] 20 µM | [5] 20 µM | [6] 20 µM | [9] 7 µM | [17] 0.241 µM
inactive: [4]

CC(C)Oc1cccc(NC(=O)c2ccccc2C(F)(F)F)c1
inactive: [4] | [14] | [9]
active: [3] 5.34 µM | [5] 7.17 µM | [6] 36.6 µM

COCc1cnc(C2=NC(C)(C(C)C)C(=O)N2)c(C(=O)O)c1 (stereo not given)
inactive: [1] | [10] | [2] | [3] | [5] | [6] | [9] | [13]

O=C(Nc1ccccc1-c1ccc(Cl)cc1)c1cccnc1Cl
active: [3] 1.89 µM | [5] 4.95 µM | [6] 20 µM | [13] 50 µM
inactive: [16] | [10] | [12] | [11] | [8] | [9] | [15]

CC(C)N1C(=O)N(c2ccccc2)CSC1=NC(C)(C)C
active: [2] 8.18 µM | [3] 4.31 µM | [6] 33.6 µM
inactive: [10] | [12] | [4] | [14] | [5] | [8] | [9]

CSC(=O)c1c(C(F)F)nc(C(F)(F)F)c(C(=O)SC)c1CC(C)C
active: [2] 0.645 µM | [3] 0.416 µM | [5] 6.64 µM | [6] 20 µM | [8] 11.8 µM
inactive: [1] | [10] | [14] | [7] | [9] | [15]

Nc1c(Cl)c(Cl)nc(C(=O)O)c1Cl
active: [5] 5.16 µM
inactive: [2] | [3] | [4] | [11] | [6] | [7] | [9]

CCN(CC)c1nc(C)cc(OP(=S)(OC)OC)n1
active: [2] 3.58 µM | [3] 0.684 µM | [5] 7.6 µM | [6] 9.28 µM
inactive: [12] | [9] | [15]

CCCCC(C#N)(Cn1cncn1)c1ccc(Cl)cc1 (stereo not given)
active: [2] 20 µM | [3] 4.45 µM | [5] 11.7 µM | [6] 35.1 µM | [13] 76 µM
inactive: [1] | [10] | [12] | [14] | [8] | [9]

Cc1cc(C)nc(Nc2ccccc2)n1
inactive: [2] | [14] | [9] | [15] | [17] | [13]
active: [3] 1.61 µM | [5] 7.9 µM | [6] 3.97 µM
